# Source: the supplement of paper PMC10849652
# Targets with a hit are over-represented here; the source holds about 7,900 in all. About 0.6% of all pairs of compound and target were hits. A number with no mark means an inactive call.
# Assays:
# Experiment in all cases: log2 fold change, soluble protein after heating vs DMSO (PISA); higher = thermal stabilisation; K562 cells, 10 uM, 30 min; active = over 0.2 and 3.5 SD of the protein, either way, in both replicates (recomputed)
# [1] = compound: COC1=CC=C(C=C1)CN2C=CC3=C2C=C(C=C3)C(=O)NO
# Outline: (§1)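 Thermal stability values are relative to control samples and come from duplicates. They are expressed as log2 fold changes. For measurement, K562 cells (2×10^6 cells/mL) received 10 μM compound for 30 min, and aliquots were heated for 3 min over 48°C-58°C, pooled, and extracted at 4°C in PBS with 0.5% NP-40. Soluble protein, the supernatant after 21,000xg for 90 min, was quantified by TMTpro 16plex LC-MS/MS with equalised channel sums.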
# filanesib = compound: CON(C)C(=O)N1N=C(c2cc(F)ccc2F)S[C@@]1(CCCN)c1ccccc1 [filanesib]
# Outline: as §1
# zotarolimus = compound: CO[C@H]1C[C@@H]2CC[C@@H](C)[C@@](O)(O2)C(=O)C(=O)N2CCCC[C@H]2C(=O)O[C@H]([C@H](C)C[C@@H]2CC[C@H](n3cnnn3)[C@H](OC)C2)CC(=O)[C@H](C)/C=C(\C)[C@@H](O)[C@@H](OC)C(=O)[C@H](C)C[C@H](C)/C=C/C=C/C=C/1C [zotarolimus]
# Outline: as §1
# idasanutlin = compound: COc1cc(C(=O)O)ccc1NC(=O)[C@@H]1N[C@@H](CC(C)(C)C)[C@](C#N)(c2ccc(Cl)cc2F)[C@H]1c1cccc(Cl)c1F [idasanutlin]
# Outline: as §1
# alisertib = compound: COc1cc(Nc2ncc3c(n2)-c2ccc(Cl)cc2C(c2c(F)cccc2OC)=NC3)ccc1C(=O)O [alisertib]
# Outline: as §1
# [2] = compound: COc1cc2nc(-c3cc(F)ccc3O)nc(N[C@@H]3CNC[C@H]3C(C)(C)O)c2cc1OC
# Outline: as §1
# gefitinib = compound: COc1cc2ncnc(Nc3ccc(F)c(Cl)c3)c2cc1OCCCN1CCOCC1 [gefitinib]
# Outline: as §1
# [3] = compound: COc1cccc2cc(-c3nc([C@H]4CC[C@H](C(=O)O)CC4)n4ncnc(N)c34)[nH]c12
# Outline: as §1
# lapatinib = compound: CS(=O)(=O)CCNCc1ccc(-c2ccc3ncnc(Nc4ccc(OCc5cccc(F)c5)c(Cl)c4)c3c2)o1 [lapatinib]
# Outline: as §1
# pictilisib = compound: CS(=O)(=O)N1CCN(Cc2cc3nc(-c4cccc5[nH]ncc45)nc(N4CCOCC4)c3s2)CC1 [pictilisib]
# Outline: as §1
# [4] = compound: CS(=O)(=O)c1ccc(-c2cnc(N)c(C(=O)Nc3ccccc3)n2)cc1
# Outline: as §1
# crizotinib = compound: C[C@@H](Oc1cc(-c2cnn(C3CCNCC3)c2)cnc1N)c1c(Cl)ccc(F)c1Cl [crizotinib]
# Outline: as §1
# [5] = compound: C[C@@H]1COCCN1C2=NC(=NC(=C2)C3(CC3)S(=O)(=O)C)C4=C5C=CNC5=CC=C4
# Outline: as §1
# [6] = compound: C[C@H](C1=CC=C(C=C1)C(=O)NC2=C3C=CNC3=NC=C2)N
# Outline: as §1
# duvelisib = compound: C[C@H](Nc1ncnc2nc[nH]c12)c1cc2cccc(Cl)c2c(=O)n1-c1ccccc1 [duvelisib]
# Outline: as §1
# gandotinib = compound: Cc1cc(Nc2cc(CN3CCOCC3)c3nc(C)c(Cc4ccc(Cl)cc4F)n3n2)n[nH]1 [gandotinib]
# Outline: as §1
# tozasertib = compound: Cc1cc(Nc2cc(N3CCN(C)CC3)nc(Sc3ccc(NC(=O)C4CC4)cc3)n2)n[nH]1 [tozasertib]
# Outline: as §1
# [7] = compound: Cc1cc(SCc2sc(-c3ccc(C(F)(F)F)cc3)nc2C)ccc1OCC(=O)O
# Outline: as §1
# doramapimod = compound: Cc1ccc(-n2nc(C(C)(C)C)cc2NC(=O)Nc2ccc(OCCN3CCOCC3)c3ccccc23)cc1 [doramapimod]
# Outline: as §1
# ispinesib = compound: Cc1ccc(C(=O)N(CCCN)[C@@H](c2nc3cc(Cl)ccc3c(=O)n2Cc2ccccc2)C(C)C)cc1 [ispinesib]
# Outline: as §1
# UniProt Q96CW6, sequence (Q96CW6 whole entry, looked up): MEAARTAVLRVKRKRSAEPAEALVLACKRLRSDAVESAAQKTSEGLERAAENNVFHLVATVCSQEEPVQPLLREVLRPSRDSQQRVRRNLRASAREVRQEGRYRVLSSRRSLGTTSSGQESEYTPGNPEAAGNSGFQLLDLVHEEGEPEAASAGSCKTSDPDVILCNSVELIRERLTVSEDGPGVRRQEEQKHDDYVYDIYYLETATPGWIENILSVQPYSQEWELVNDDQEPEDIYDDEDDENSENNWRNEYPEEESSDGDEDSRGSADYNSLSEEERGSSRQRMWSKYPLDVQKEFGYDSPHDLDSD
# UniProt Q15582, sequence (Q15582 whole entry, looked up): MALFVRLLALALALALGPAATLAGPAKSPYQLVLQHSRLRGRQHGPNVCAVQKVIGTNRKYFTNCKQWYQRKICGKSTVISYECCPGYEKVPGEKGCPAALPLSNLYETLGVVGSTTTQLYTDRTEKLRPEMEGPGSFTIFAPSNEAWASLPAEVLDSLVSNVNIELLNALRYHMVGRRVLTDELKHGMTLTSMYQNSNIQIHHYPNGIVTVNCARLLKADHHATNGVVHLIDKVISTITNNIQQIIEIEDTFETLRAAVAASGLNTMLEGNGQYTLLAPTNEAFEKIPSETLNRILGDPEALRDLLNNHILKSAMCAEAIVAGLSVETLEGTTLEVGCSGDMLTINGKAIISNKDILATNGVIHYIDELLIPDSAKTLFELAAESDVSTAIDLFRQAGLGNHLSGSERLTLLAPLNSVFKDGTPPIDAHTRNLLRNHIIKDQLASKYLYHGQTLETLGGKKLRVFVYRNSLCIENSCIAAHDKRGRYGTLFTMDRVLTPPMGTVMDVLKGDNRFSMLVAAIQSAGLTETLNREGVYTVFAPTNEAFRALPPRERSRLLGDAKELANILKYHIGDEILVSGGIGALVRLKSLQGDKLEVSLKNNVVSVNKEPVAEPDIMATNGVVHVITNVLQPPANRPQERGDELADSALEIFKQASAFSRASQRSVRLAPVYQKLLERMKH
# UniProt Q9P289, sequence (Q9P289 whole entry, looked up): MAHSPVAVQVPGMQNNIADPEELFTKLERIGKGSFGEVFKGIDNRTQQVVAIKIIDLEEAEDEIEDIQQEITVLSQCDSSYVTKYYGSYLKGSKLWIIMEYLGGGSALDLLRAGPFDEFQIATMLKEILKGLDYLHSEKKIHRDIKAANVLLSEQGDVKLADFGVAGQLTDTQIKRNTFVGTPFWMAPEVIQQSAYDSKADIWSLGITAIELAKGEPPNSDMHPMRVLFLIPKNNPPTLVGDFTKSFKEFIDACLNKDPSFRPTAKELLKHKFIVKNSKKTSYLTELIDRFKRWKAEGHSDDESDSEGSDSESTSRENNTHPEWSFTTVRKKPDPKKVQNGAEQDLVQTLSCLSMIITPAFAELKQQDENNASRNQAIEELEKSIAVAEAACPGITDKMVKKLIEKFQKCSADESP
# UniProt O94901, sequence (O94901 whole entry, looked up): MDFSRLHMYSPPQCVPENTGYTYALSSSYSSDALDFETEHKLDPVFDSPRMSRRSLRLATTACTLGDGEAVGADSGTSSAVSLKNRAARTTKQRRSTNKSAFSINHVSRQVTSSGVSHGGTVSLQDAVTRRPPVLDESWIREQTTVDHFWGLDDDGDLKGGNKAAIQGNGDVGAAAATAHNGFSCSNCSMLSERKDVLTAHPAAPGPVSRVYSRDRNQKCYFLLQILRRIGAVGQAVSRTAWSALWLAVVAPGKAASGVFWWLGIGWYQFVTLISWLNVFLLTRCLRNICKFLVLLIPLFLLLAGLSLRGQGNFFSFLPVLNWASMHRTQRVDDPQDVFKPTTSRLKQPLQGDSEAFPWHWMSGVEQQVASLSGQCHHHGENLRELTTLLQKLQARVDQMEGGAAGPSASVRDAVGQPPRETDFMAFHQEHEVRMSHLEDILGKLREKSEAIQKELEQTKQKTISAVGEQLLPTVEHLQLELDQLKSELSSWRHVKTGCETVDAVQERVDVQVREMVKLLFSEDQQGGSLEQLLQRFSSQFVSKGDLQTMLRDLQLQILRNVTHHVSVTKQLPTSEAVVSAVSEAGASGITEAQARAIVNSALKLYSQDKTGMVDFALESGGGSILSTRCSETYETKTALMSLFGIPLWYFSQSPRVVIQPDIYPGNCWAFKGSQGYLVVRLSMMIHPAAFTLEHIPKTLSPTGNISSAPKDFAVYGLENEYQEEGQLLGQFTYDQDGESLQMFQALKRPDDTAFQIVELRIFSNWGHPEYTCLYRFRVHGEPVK
# UniProt Q8IY18, sequence (Q8IY18 whole entry, looked up): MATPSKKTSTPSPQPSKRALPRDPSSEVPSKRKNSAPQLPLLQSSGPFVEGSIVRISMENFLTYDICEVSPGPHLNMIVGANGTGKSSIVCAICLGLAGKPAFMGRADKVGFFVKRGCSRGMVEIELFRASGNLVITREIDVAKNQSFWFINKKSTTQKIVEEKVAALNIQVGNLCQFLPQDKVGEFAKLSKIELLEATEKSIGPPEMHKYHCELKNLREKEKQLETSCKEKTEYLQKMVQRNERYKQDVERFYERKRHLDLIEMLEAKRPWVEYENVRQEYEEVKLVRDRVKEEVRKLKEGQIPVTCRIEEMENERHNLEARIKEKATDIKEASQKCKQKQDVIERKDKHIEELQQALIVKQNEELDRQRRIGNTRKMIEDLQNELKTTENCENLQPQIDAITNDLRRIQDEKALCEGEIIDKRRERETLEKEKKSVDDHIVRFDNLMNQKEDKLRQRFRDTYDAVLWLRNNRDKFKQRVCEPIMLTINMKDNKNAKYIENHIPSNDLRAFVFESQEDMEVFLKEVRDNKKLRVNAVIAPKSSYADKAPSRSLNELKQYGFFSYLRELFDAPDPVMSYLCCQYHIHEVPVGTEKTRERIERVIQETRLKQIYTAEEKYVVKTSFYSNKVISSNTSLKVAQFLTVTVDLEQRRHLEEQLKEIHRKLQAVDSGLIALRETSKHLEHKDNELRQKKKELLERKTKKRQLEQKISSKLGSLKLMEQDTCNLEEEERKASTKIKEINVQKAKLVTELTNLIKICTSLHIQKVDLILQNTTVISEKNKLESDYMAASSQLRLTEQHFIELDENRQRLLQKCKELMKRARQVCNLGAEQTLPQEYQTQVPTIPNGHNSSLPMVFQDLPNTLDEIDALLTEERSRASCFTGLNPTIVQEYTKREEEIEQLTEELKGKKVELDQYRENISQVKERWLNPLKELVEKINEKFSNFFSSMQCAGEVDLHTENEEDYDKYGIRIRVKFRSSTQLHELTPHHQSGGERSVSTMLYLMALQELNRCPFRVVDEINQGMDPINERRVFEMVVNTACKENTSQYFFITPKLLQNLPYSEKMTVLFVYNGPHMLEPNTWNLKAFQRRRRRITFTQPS
# UniProt Q07157, sequence (Q07157 whole entry, looked up): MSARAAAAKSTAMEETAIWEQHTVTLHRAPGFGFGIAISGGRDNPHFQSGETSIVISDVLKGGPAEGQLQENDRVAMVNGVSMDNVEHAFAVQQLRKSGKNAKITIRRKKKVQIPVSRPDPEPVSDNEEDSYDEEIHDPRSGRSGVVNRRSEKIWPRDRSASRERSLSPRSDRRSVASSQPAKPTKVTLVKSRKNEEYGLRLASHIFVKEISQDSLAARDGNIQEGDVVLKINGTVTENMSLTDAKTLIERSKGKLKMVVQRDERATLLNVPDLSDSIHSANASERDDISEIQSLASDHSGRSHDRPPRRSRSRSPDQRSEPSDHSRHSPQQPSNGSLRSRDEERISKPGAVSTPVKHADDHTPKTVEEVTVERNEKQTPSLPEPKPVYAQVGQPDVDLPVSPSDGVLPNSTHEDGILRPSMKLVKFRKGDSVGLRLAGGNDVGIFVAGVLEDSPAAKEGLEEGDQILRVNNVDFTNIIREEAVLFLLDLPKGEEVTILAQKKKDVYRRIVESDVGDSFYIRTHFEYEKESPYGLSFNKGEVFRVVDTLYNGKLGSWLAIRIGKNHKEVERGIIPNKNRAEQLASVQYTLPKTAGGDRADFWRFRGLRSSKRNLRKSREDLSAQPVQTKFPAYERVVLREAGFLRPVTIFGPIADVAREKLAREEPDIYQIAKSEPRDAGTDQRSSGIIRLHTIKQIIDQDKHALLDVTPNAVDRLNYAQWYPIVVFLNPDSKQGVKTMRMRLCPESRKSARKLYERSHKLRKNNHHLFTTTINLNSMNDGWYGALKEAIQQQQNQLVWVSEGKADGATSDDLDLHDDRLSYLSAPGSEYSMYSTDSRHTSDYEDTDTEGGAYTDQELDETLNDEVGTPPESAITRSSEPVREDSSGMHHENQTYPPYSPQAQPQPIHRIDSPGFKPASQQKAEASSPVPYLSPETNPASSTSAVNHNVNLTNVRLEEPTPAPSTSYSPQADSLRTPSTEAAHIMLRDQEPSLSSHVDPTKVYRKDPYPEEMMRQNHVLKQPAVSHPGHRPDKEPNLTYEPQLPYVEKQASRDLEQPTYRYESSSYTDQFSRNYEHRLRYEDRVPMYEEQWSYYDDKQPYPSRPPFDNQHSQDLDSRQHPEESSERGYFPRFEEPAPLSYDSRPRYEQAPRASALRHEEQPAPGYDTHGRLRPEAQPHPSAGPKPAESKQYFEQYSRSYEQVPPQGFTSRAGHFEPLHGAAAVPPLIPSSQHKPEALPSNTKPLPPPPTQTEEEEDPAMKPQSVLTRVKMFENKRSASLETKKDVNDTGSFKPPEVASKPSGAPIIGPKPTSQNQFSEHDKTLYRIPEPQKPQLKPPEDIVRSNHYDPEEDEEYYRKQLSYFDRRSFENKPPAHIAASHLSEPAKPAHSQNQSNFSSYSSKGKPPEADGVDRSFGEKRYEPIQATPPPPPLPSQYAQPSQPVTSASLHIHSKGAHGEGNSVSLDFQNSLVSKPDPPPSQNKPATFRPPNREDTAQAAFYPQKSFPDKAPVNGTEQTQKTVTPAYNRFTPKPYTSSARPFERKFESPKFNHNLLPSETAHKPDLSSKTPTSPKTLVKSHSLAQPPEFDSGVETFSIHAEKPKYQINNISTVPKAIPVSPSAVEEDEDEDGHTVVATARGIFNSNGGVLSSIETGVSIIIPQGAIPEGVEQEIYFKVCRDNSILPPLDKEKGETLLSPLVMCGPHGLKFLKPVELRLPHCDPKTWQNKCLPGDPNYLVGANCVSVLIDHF
Target,log2 fold change [1],log2 fold change (filanesib),log2 fold change (zotarolimus),log2 fold change (idasanutlin),log2 fold change (alisertib),log2 fold change [2],log2 fold change (gefitinib),log2 fold change [3],log2 fold change (lapatinib),log2 fold change (pictilisib),log2 fold change [4],log2 fold change (crizotinib),log2 fold change [5],log2 fold change [6],log2 fold change (duvelisib),log2 fold change (gandotinib),log2 fold change (tozasertib),log2 fold change [7],log2 fold change (doramapimod),log2 fold change (ispinesib)
TGFBI (UniProt Q15582),0.063,-0.054,-0.892 (active),0.084,-0.012,-0.003,-0.029,0.15,0.018,-0.083,-0.021,-0.047,0.215,0.181,0.067,-0.451,0.031,0.043,-0.182,-0.159
SNRNP27 (UniProt Q8WVK2),-0.075,0.03,-0.156,0.121,-0.003,-0.015,-0.011,0.135,0.005,-0.009,0.002,0.038,-0.069,0.072,0.041,0.013,-0.084,-0.065,-0.056,-0.119
SLC7A6OS (UniProt Q96CW6),-0.085,0.006,0.046,-0.034,-0.073,-0.072,0.007,-0.037,0.038,0.019,0.047,-0.04,0.004,-0.133,0.047,-0.081,0.028,-0.049,0.214,0.077
SUN1 isoform 9 (UniProt O94901),-0.062,0.084,0.162,0.02,-0.059,-0.14,-0.053,0.122,0.052,-0.002,-0.03,-0.067,-0.005,0.006,-0.059,-0.052,-0.047,-0.017,0.089,-0.324 (active)
STK39 (UniProt Q9UEW8),-0.016,-0.033,0.062,-0.06,-0.044,0.034,-0.014,-0.036,-0.002,0.107,0.109,-0.174,0.028,0.061,0.007,-0.038,-0.049,0.048,-0.027,-0.038
TJP1 (UniProt Q07157),0.02,0.035,0.03,0.001,-0.059,0.005,0.038,0.055,-0.006,0.017,0.004,-0.016,0.044,-0.06,0.076,-0.124,0.064,0.061,-0.01,0.026
SULT1A1 (UniProt P50225),0.161,0.034,0.042,-0.02,0.056,0.046,0.062,-0.03,0.026,0.138,-0.019,0.065,0.065,-0.073,-0.101,-0.029,0.006,0.035,0.016,-0.018
STK26 (UniProt Q9P289),0.018,-0.147,-0.03,0.045,-0.059,0.069,-0.037,0.009,0.019,-0.105,-0.019,-0.308 (active),0.123,0.049,-0.01,-0.061,-0.11,-0.01,-0.034,-0.146
TELO2 (UniProt Q9Y4R8),-0.026,0.113,0.098,-0.103,-0.16,-0.122,0.004,-0.125,0.007,-0.023,-0.022,-0.055,0.013,0.233,-0.055,-0.198,0.013,0.176,0.094,-0.136
STARD3NL (UniProt O95772),-0.005,-0.082,-0.054,-0.19,-0.056,0.095,0.048,0.075,-0.048,0.024,-0.011,-0.448 (active),0.055,-0.067,0.111,-0.14,0.03,-0.058,0.063,-0.256
SMC5 (UniProt Q8IY18),-0.055,0.009,-0.032,-0.081,0.047,0.009,0.034,0.028,0.018,0.024,0.03,0.161,0.081,0.036,0.046,0.028,0.017,0.017,0.015,0.092
TK1 (UniProt P04183),-0.012,-0.258 (active),-0.023,-0.011,-0.034,0.021,-0.018,0.073,-0.009,0.045,-0.046,0.011,-0.008,-0.097,0.004,-0.055,-0.032,-0.03,-0.013,0.017
TIAL1 isoform 2 (UniProt Q01085),0.033,0.037,-0.016,0.026,-0.064,0.076,-0.007,0.02,0.029,0.01,0.008,-0.039,0.023,-0.014,0.006,-0.048,-0.023,0.046,-0.054,0.01
TAOK1 (UniProt Q7L7X3),-0.046,0.054,-0.032,0.031,0.043,-0.088,0.033,0.011,0.014,-0.043,-0.002,-0.035,0.011,-0.08,-0.012,-0.029,-0.027,0.023,0.021,-0.001
SUMO1 (UniProt P63165),-0.363,0.102,-0.183,-0.099,-0.052,-0.507 (active),0.004,0.055,0.549 (active),0.006,-0.125,0.06,-0.045,0.176,-0.137,0.064,0,-0.039,-0.038,0.039
SRPRB (UniProt Q9Y5M8),0.133,-0.076,0.018,-0.11,-0.021,0.136,-0.001,-0.03,0.048,-0.022,-0.006,0.01,0.059,-0.042,0.012,0.055,-0.017,0.083,-0.026,0.055
